Screening results: PubChem BioAssay, National Center for Advancing Translational Sciences (NCATS)
HT1080-NT tox: kills 2HG-producing HT-1080-NT fibrosarcoma cells | HT-1080-NT fibrosarcoma viability, CellTiter-Glo ATP luminescence, 48 h | Potency, µM (highest dose often 46.1 µM), for the others: at the top dose activity, negative = less viability, most hits filed as cytotoxic | 360,000 tested, 1.6% active | AID 686970;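 note: NT is the 2HG producing partner of a matched IDH1 knockdown line; potency is the fitted concentration of half-maximal effect; 0% = DMSO-treated cells and -100% = media-only wells without cells; nearly all actives have a fitted effect of over 55% in size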
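Viability of the 2HG-overproducing fibrosarcoma line after 48 hours of compound exposure at 37 degrees C was determined by luminescence with CellTiter-Glo, and concentration-effect curves were then fitted and categorized.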
IL-1B inflam inh: inflammasome signaling inhibition, IL-1 beta readout; THP-1 LPS/ATP IL-1B secretion, AlphaLISA, 16 h; active compounds read low; activity change, % at 57.5 µM; 360,000 tested, 4.7% active; AID 743279; in the data active = activity change below about -50%; inconclusive = mostly about -30% to -49%
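THP-1 cells pretreated 1 hr with compounds (up to 57.5 uM final), then stimulated with LPS (250 ng/mL final) plus ATP (1.25 mM final); secreted IL-1B measured by AlphaLISA after 16 hr, decreased signal indicating inhibition.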
DT40 TDP1 no CPT: qHTS for Inhibitors of human tyrosyl-DNA phosphodiesterase 1 (TDP1): qHTS in cells in absence of CPT; DT40 Tdp1-/- hTDP1 cells, no CPT, ATP luminescence, 48 h; Potency, µM (titrated, usually from 46.2 µM), for inactives: at the highest dose activity change, negative = growth inhibition, most hits filed as inhibitors; 420,000 tested, 15% active; AID 686978, 2013; note: potency is the fitted concentration of half-maximal effect; nearly all actives have a fitted effect of over 55% in size
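Readout: luminescence from CellTiter-Glo after 30 min in the dark at RT. Cells: DT40 Tdp1-/- with stable hTDP1, 400/well. Exposure: compounds alone, ≥48 hr, 37 °C.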
TDP1 cell CPT: growth inhibition of DT40 Tdp1-/-;hTDP1 cells with camptothecin (screen for TDP1 inhibitors); Potency, µM (doses to about 46.2 µM), without a hit: top-dose activity change, negative = growth inhibition, actives largely listed as inhibitors; AID 686979; chicken DT40 Tdp1-/-;hTDP1 cells + 20 nM CPT, ATP luminescence, 48 h; 420,000 tested, 12% active; note: potency is the fitted concentration of half-maximal effect; nearly all actives have a fitted effect of over 55% in size
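Cell growth measured by CellTiter-Glo luminescence after a minimum 48 h, 37 C compound exposure with 20 nM CPT in Tdp1-knockout DT40 cells stably expressing hTDP1, seeded 400/well; qHTS titration format.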
HT1080 IDH1KD tx: kills HT-1080 cells with IDH1 knockdown. HT-1080 IDH1 knockdown viability, ATP luminescence, 48 h. Potency, µM (highest dose often 46.1 µM), for inactives: top-dose activity, negative = toxicity, most hits filed as cytotoxic. 360,000 tested, 2% active. AID 686971;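 note: potency is the fitted concentration of half-maximal effect; 0% = DMSO wells and -100% = cell-free medium wells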
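In this qHTS, HT-1080 cells depleted of IDH1 are exposed for 48 h at 37 °C to compound titrations. Toxicity is scored from CellTiter-Glo luminescence, with DMSO as full viability and medium alone as none.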
Numbers without * were called inactive; [ ] = remark or other dose. In the library only some 19% were active in any assay of this set; here they are far more common. Unless noted, calls come from the whole dose curve; as a rule, active = well fitted curve in the direction sought with a large enough effect; inconclusive = small, poorly fitted or top-dose-only effect, or another doubt; inactive = no such curve, though single readings can be large; an effect the other way counts as inactive or inconclusive. Unless noted, % is set by controls: 0 for no effect and ±100 for the full control effect.

Results for C=CCn1c(C)cc(C(=O)Cn2ncc(Cl)c(Cl)c2=O)c1C ?
HT1080-NT tox: inconclusive; IL-1B inflam inh: -102*; DT40 TDP1 no CPT: 4.1µM*; TDP1 cell CPT: 5.8µM*; HT1080 IDH1KD tx: 3.3µM*

What do the screens show for `COc1ccc(C(O)c2nc(-c3cc4ccccc4o3)cs2)cc1` (stereo not given)?
HT1080-NT tox: 2%; IL-1B inflam inh: 49; DT40 TDP1 no CPT: inconclusive; TDP1 cell CPT: inconclusive; HT1080 IDH1KD tx: 6%

How did CN(CC(=O)NCc1cccs1)S(=O)(=O)c1cccc2nsnc12 do in these assays?
HT1080-NT tox: -1%; IL-1B inflam inh: -1; DT40 TDP1 no CPT: -18%; TDP1 cell CPT: 17%; HT1080 IDH1KD tx: 0%

How did Cc1c(C(=O)N(CCC#N)c2ccccc2)sc2nc3n(c(=O)c12)CCCC3 do in these assays?
HT1080-NT tox: 3%; IL-1B inflam inh: 2; DT40 TDP1 no CPT: 6%; TDP1 cell CPT: -3%; HT1080 IDH1KD tx: 5%

Results for O=C(CSc1n[nH]c(=O)n1C1CC1)Nc1ccc(Cl)cc1Cl ?
HT1080-NT tox: -15%[9.24 µM]; IL-1B inflam inh: 40; DT40 TDP1 no CPT: -10%; TDP1 cell CPT: inconclusive; HT1080 IDH1KD tx: -3%

What do the screens show for `Nc1cccc2[nH]cnc12`?
DT40 TDP1 no CPT: 0%; TDP1 cell CPT: -5%

How did CN(C)CCCN(C(=O)/C=C/c1cccs1)c1nc2ccc(F)cc2s1 do in these assays?
HT1080-NT tox: 9.2µM*; IL-1B inflam inh: -104*; DT40 TDP1 no CPT: 4.6µM*; TDP1 cell CPT: 2.6µM*; HT1080 IDH1KD tx: inconclusive

How did CCCCNC(=O)C[C@@H]1C[C@@]2(C(=O)OC)CCCCC=C2N(CCc2ccc(OC)c(OC)c2)C1=O do in these assays?
HT1080-NT tox: -4%; IL-1B inflam inh: -13; DT40 TDP1 no CPT: 23µM*; TDP1 cell CPT: inconclusive; HT1080 IDH1KD tx: 1%

Results for COc1ccc(Cl)cc1C1CC(=O)Nc2cc3c(cc21)OCCO3 (stereo not given) ?
DT40 TDP1 no CPT: 0.37µM*; TDP1 cell CPT: 0.65µM*

Results for Cc1ccc(C(=O)NC(=S)NNC(=O)c2cccc([N+](=O)[O-])c2)cc1 ?
HT1080-NT tox: -1%; IL-1B inflam inh: 34; DT40 TDP1 no CPT: inconclusive; TDP1 cell CPT: inconclusive; HT1080 IDH1KD tx: 7%

How did C/C(=N\NC(=O)c1ccccc1)c1ccc(N2CCCCC2)cc1 do in these assays?
HT1080-NT tox: 4%; IL-1B inflam inh: -8; DT40 TDP1 no CPT: 0%; TDP1 cell CPT: -12%; HT1080 IDH1KD tx: 17%

What do the screens show for `O=C(CCl)Nc1ccc(N2CCCCCC2)cc1`?
HT1080-NT tox: 23µM*; IL-1B inflam inh: -98*; DT40 TDP1 no CPT: 8.2µM*; TDP1 cell CPT: 5.2µM*; HT1080 IDH1KD tx: 18µM*

How did COc1cccc(Oc2ccc(C(F)(F)F)cc2NC(=O)CN2C(=O)NC3(CCCC3)C2=O)c1 do in these assays?
HT1080-NT tox: inconclusive; IL-1B inflam inh: -30; DT40 TDP1 no CPT: inconclusive; TDP1 cell CPT: 15µM*; HT1080 IDH1KD tx: -22%

Results for Cc1ccc(-c2nnc(Nc3ccc(CC(N)=O)cc3)c3ccccc23)cc1S(=O)(=O)NCC1CCCO1 (stereo not given) ?
HT1080-NT tox: -13%; IL-1B inflam inh: inconclusive; DT40 TDP1 no CPT: 3%; TDP1 cell CPT: 1%; HT1080 IDH1KD tx: -1%

What do the screens show for `Fc1cccc(Cc2noc(CN3CCSCC3)n2)c1`?
HT1080-NT tox: 18%; IL-1B inflam inh: 42; DT40 TDP1 no CPT: 17%; TDP1 cell CPT: 0%; HT1080 IDH1KD tx: 19%

What do the screens show for `COCCOc1cc(NC(=O)c2sccc2Oc2ccc([N+](=O)[O-])cc2F)c(Cl)cc1Cl`?
HT1080-NT tox: -13%; IL-1B inflam inh: -14; DT40 TDP1 no CPT: 18µM*; TDP1 cell CPT: inconclusive; HT1080 IDH1KD tx: -15%

How did Cc1nnc(SCC(=O)Nc2cc(C(F)(F)F)ccc2N2CCOCC2)o1 do in these assays?
HT1080-NT tox: 5%; IL-1B inflam inh: -6; DT40 TDP1 no CPT: -8%; TDP1 cell CPT: -28%; HT1080 IDH1KD tx: 2%

How did O=[N+]([O-])c1ccccc1C1Nc2cccc3cccc(c23)N1 do in these assays?
HT1080-NT tox: -11%; IL-1B inflam inh: -66*; DT40 TDP1 no CPT: inconclusive; TDP1 cell CPT: 7.3µM*; HT1080 IDH1KD tx: -26%

Results for Cc1ccnc(NC(=O)c2ccc(Cl)s2)c1 ?
HT1080-NT tox: 6%; IL-1B inflam inh: 15; DT40 TDP1 no CPT: -7%; TDP1 cell CPT: 5%; HT1080 IDH1KD tx: -1%

What do the screens show for `COc1ccc(Br)cc1CNC(=O)CCc1nc(-c2ccccc2F)no1`?
HT1080-NT tox: -4%; IL-1B inflam inh: -1; DT40 TDP1 no CPT: inconclusive; TDP1 cell CPT: 16µM*; HT1080 IDH1KD tx: -11%

How did Cc1ccc(-c2nnc(N3CCN(C(=O)CN4C(=O)c5ccccc5C4=O)CC3)c3ccccc23)cc1 do in these assays?
HT1080-NT tox: 12%; IL-1B inflam inh: -12; DT40 TDP1 no CPT: inconclusive; TDP1 cell CPT: inconclusive; HT1080 IDH1KD tx: 7%

How did COc1cc(-c2noc(CCCC(=O)NCc3ccccc3)n2)cc(OC)c1OC do in these assays?
HT1080-NT tox: -20%; IL-1B inflam inh: 12; DT40 TDP1 no CPT: inconclusive; TDP1 cell CPT: -29%; HT1080 IDH1KD tx: inconclusive

What do the screens show for `CC(C)CN1CCC1(C)C(=O)Nc1cccc(C#N)c1` (stereo not given)?
HT1080-NT tox: 19%; IL-1B inflam inh: 25; DT40 TDP1 no CPT: -26%; TDP1 cell CPT: -11%; HT1080 IDH1KD tx: 7%

What do the screens show for `CC(OC(=O)Cn1cnc2ccccc2c1=O)C(=O)NCc1ccccc1` (stereo not given)?
HT1080-NT tox: 6%; IL-1B inflam inh: -2; DT40 TDP1 no CPT: -11%; TDP1 cell CPT: 3%; HT1080 IDH1KD tx: 11%

Results for O=C(O)CC/C(=N/Nc1ccc([N+](=O)[O-])cc1)C(=O)O ?
HT1080-NT tox: 1.6µM*; IL-1B inflam inh: 14; DT40 TDP1 no CPT: 0%; TDP1 cell CPT: 13%; HT1080 IDH1KD tx: 5.8µM*

How did Cc1cccc(OCCCCNCc2ccccc2)c1 do in these assays?
HT1080-NT tox: -24%; IL-1B inflam inh: -72*; DT40 TDP1 no CPT: inconclusive; TDP1 cell CPT: -14%; HT1080 IDH1KD tx: -17%

Results for O=C(NC(=S)Nc1cc(C(F)(F)F)ccc1N1CCOCC1)c1ccco1 ?
HT1080-NT tox: -5%; IL-1B inflam inh: inconclusive; DT40 TDP1 no CPT: inconclusive; TDP1 cell CPT: inconclusive; HT1080 IDH1KD tx: -26%

How did CC(NC(=O)COC(=O)Cc1ccc(Cl)cc1)c1ccccc1 (stereo not given) do in these assays?
HT1080-NT tox: 15%; IL-1B inflam inh: inconclusive; DT40 TDP1 no CPT: -9%; TDP1 cell CPT: -7%; HT1080 IDH1KD tx: 19%
